Compounds with a hit are over-represented: about 21% of the library has one in this group of screens.
Cycloheximide cs – Cycloheximide Counterscreen for Small Molecule Inhibitors of Shiga Toxin | cell reporter, cycloheximide protein synthesis inhibition counterscreen | max response, % | 12% of 300,000 active | AID 2314, 2010; in the data active = max response mostly above about 13%, no sharp cut-off; inactive = mostly below about 14%; note: read at 38.3 µM for the half of the compounds with a filed dose
Pf growth 96h – Primary qHTS for delayed death inhibitors of the malarial parasite plastid, 96 hour incubation. AID 504834, 2011. 6.9% of 320,000 active. Potency, µM (titrated, usually from 28.7 µM), actives largely listed as inhibitors. P. falciparum luciferase reporter growth, 96 h
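Readout is luminescence from an integrated firefly luciferase in P. falciparum. Red cells, 2% hematocrit and 0.05% parasitemia final, were cultured with compound through two parasite generations (96 hours) at 37 C, 5% CO2.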
Pf growth 48h – Primary qHTS for delayed death inhibitors of the malarial parasite plastid, 48 hour incubation; Potency, µM (highest dose often 28.7 µM), actives largely listed as inhibitors; 5.9% of 310,000 active; AID 504832, 2011; P. falciparum luciferase growth in erythrocytes, 48 h
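Cell-based growth assay: transgenic P. falciparum expressing firefly luciferase, cultured in red cells within RPMI 1640 containing 0.5% w/v Albumax, 24 mM bicarbonate and gentamycin. A drop in luciferase activity indicates inhibition.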
NS1 inh – qHTS Assay for Inhibitors of Influenza NS1 Protein Function. Potency, µM (top dose mostly 46.1 µM). 0.4% of 270,000 active. AID 2326, 2010; calls by dose curve; note: actives are rising curves; nearly all actives have a fitted effect of over 50% in size
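In this qHTS, NS1 from influenza A is expressed in budding yeast, where it slows growth. Cells are switched from glucose to 2% galactose medium (pH 6.0, -URA), treated with compound, and growth recovery is read at OD600.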
Shiga inhibitor – A qHTS for Small Molecule Inhibitors of Shiga Toxin; Vero cells, Shiga toxin protein synthesis inhibition reporter; inhibition, % at 38.7 µM; 9.2% of 290,000 active; AID 2315, 2010; in the data active = inhibition mostly above about 28%, no sharp cut-off; inactive = mostly below about 43%
FBPA Giardia inh – qHTS Assay for Inhibitors of Fructose-1,6-bisphosphate Aldolase from Giardia Lamblia; purified Giardia FBPA; Potency, µM (doses to about 59.6 µM), most hits filed as inhibitors; 0.71% of 290,000 active; AID 2451, 2010; A8B2U2; note: nearly all actives have a fitted effect of over 55% in size
Target sequence (A8B2U2 whole entry, looked up): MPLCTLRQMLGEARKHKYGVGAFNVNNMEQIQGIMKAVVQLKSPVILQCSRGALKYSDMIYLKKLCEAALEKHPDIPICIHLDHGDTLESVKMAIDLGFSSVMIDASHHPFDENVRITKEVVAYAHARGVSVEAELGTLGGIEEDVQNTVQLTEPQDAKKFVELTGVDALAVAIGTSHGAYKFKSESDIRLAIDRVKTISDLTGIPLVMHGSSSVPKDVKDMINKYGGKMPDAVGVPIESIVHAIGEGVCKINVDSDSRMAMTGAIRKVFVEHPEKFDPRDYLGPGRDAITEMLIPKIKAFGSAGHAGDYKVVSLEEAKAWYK
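Giardia FBPA (40 nM reagent) was preincubated 10 min at RT with compound (up to 57.5 uM final), then substrate plus GAPDH/TPI/NAD/arsenate coupling system with diaphorase/resazurin was added; resorufin fluorescence (525/598 nm) was read after 20 min.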
Numbers stand for hits; - = inactive; ? = inconclusive; . = not tested or not shown; [ ] = another dose, or the depositor's remark. Unless noted, calls come from the whole dose curve; as a rule, active = well fitted curve in the direction sought with a large enough effect; inconclusive = small, poorly fitted or top-dose-only effect, or another doubt; inactive = no such curve, though single readings can be large; an effect the other way counts as inactive or inconclusive.

SMILES	Cycloheximide cs	Pf growth 96h	Pf growth 48h	NS1 inh	Shiga inhibitor	FBPA Giardia inh
O=C(O)c1ccc(Nc2ccc(Cl)c(Cl)c2)c([N+](=O)[O-])c1	-	?	-	-	-	-
CC(C)c1ccccc1NC(=O)c1ccc2ncsc2c1	30.4	-	-	-	39.1	-
Cc1cc2nn(-c3cccc4ccccc34)nc2cc1N	22	.	?	-	44	?
CC(C)c1ccc(NC(=O)c2ccc(Br)o2)cc1	40	-	-	-	50	-
N#CC1CC(c2ccccc2)Nc2cc(Cl)ccc2N1 (configuration not stated)	37.0	?	-	-	69.0	-
Cc1cc(NC(=O)c2ccc(S(=O)(=O)N3CCc4ccccc43)cc2)no1	-	?	?	.	-	-
Cc1ccc(-n2cc(CCCCCCCCC(=O)O)nn2)cc1	-	5.86µM	-	-	-	-
CCC(=O)Nc1ccc(NC(=S)NC(=O)c2cc3ccccc3o2)cc1	-	?	-	-	-	-
N#Cc1cc2c(=O)n3ccccc3nc2n(Cc2ccco2)c1=NC(=O)c1ccco1	-	11.7µM	?	-	-	-
CCOC(=O)c1cc2c(ccn2C)n1Cc1cc(C)ccc1C	-	-	?	-	-	-
COc1ccccc1-c1cc(C(=O)Nc2cc(C)n(Cc3ccc(Cl)cc3)n2)no1	-	-	5.86µM	-	-	-
Cc1ccc(C(=O)NCCOC23CC4CC(CC(C4)C2)C3)cc1	-	2.1µM	2.9µM	-	-	-
COc1ccc(Nc2cc(C)nc3nc(C)nn23)cc1Cl	-	-	.	?	-	-
C=CCSc1nc(-c2ccc(OC)cc2)c(C#N)c(=O)n1CC=C	-	-	?	-	-	-
CC(CCc1ccccc1)NC(=O)CN1CCN(c2ccc(O)cc2)CC1 (configuration not stated)	-	?	?	.	-	?
CCOC(=O)N/N=C1/C[C@@H](O)[C@@H](O)[C@@H]2[C@@H]3C(=O)N(c4cccc(Oc5ccccc5)c4)C(=O)[C@H]3CC[C@@H]12	.	.	.	.	.	-[12.9 µM]
Cc1cc(NC(=O)CSc2nnc(-c3ccccc3)n2Cc2ccco2)no1	-	?	?	-	-	-
Nc1ccc2c(c1)nnn2-c1ccccc1	32.0	-	-	-	-	-
CC(=O)c1c(N2CCN(Cc3ccccc3)CC2)[nH]c(-c2ccccc2)nc1=S	-	-	4.65µM	-	-	?
Cc1ccc(C(=O)NC(C(=O)NC2CCCC2)c2ccccc2)cc1 (configuration not stated)	-	-	-	-	-	-
COc1ccc(NC(=O)c2cccc3c2C(=O)c2ccc(-c4cnc(OC)nc4)cc2S3(=O)=O)cc1	.	-	?	.	.	.
Cc1ccc(NC(=O)CC(NCC2CCCO2)C(=O)O)cc1C (configuration not stated)	-	-	-	.	-	-
CC(C)(C)C(=O)Nc1ccccc1C(=O)Nc1cc(Cl)ccc1Cl	-	4.15µM	11.7µM	-	-	-
O=C(COC(=O)Cc1ccccc1F)NNC(=O)c1ccc([N+](=O)[O-])cc1	.	-	-	.	.	.
c1ccc(CCn2nnc3ccccc32)cc1	50	-	-	-	189	-
SMILES	Cycloheximide cs	Pf growth 96h	Pf growth 48h	NS1 inh	Shiga inhibitor	FBPA Giardia inh
COCC(C)n1c(SCC(=O)NC(=O)Cc2ccccc2)nc2ccccc2c1=O (configuration not stated)	.	-	-	.	.	.
O=C1NC(=O)C2(Cc3ccccc3N3CCCC32)C(=O)N1Cc1ccccc1 (configuration not stated)	-	-	?	-	-	-
O=C(CSc1ccccc1)NCC1(N2CCCCC2)CCCCC1	.	?	-	.	.	.
CCc1ccc(N(CC(=O)N2CCCCCC2)S(C)(=O)=O)cc1	-	?	-	-	-	-
CCn1nc(C)c(Oc2ccccc2O)c1C	-	11.7µM	-	-	-	-
Nc1c(Cl)cc(-c2cn(CCC(=O)O)c(-c3ccncc3)n2)cc1Cl	.	-	?	.	.	.
COc1ccc(-c2nc(NC(=O)c3n[nH]c(=O)c4ccccc34)sc2C)cc1	-	-	-	-	-	-
COCCN(CCOC)C(=O)COC(=O)c1ccc(Cl)c(S(=O)(=O)N(C)c2ccccc2)c1	-	?	-	.	-	-
O=C(Nc1cc(C(F)(F)F)ccc1Cl)C1CCN(c2nnc(-n3cccc3)s2)CC1	-	-	8.28µM	-	-	-
O=C(CSc1nnc(NC(=O)c2ccccc2C(=O)O)s1)Nc1ccccc1Cl	-	13µM	-	.	-	-
Cc1ccc(-c2nc3sc4c(c3c(=O)n2N)CC(C)(C)OC4)cc1	-	.	-	-	-	-
O=c1c(O)c(-c2cc(O)c(O)c(O)c2)oc2cc(O)ccc12	-	.	.	.	-	?
COc1ccc(/C=C/C(=O)c2ccc([N+](=O)[O-])o2)cc1OC	.	?	12µM	.	.	.
CCN(CC)S(=O)(=O)c1cccc(-c2nnc(-c3ccc(C)cc3)o2)c1	-	.	-	-	-	-
COC(=O)c1c(NC(=O)CN2CCCc3ccccc32)sc(C)c1C	-	?	?	-	-	-
Cc1ccccc1-c1nnc(CS(=O)(=O)c2ccccc2)o1	43	?	-	-	61	-
COC(=O)c1ccc(NC(=O)C(=O)NCC2CCCO2)cc1 (configuration not stated)	-	-	-	-	-	-
O=C(NCc1cccnc1)c1cc(-c2cccs2)on1	60	.	-	-	37	-
O=C(CCN1CCOCC1)Nc1c(-c2ccccc2)c2cc(Br)ccc2[nH]c1=O	-	?	?	-	-	-
Fc1ccccc1-c1nc(-c2ccc(Br)o2)no1	56.9	-	-	-	85.1	-
COC(=O)c1sc2ccccc2c1NC(=O)c1ccc(S(=O)(=O)N2CC(C)CC(C)C2)cc1 (configuration not stated)	-	-	-	-	-	-
CCN1CCCC1CN(Cc1cc2ccc(C)cc2[nH]c1=O)C(=S)Nc1ccc(F)cc1 (configuration not stated)	-	-	-	-	-	-
COc1ccc(C(=O)Nc2nc3cc4c(cc3s2)OCCO4)c(OC)c1	23.5	-	-	-	80.5	-
COc1cc(NC(=O)Cc2cccs2)cc(OC)c1	-	10.4µM	-	-	-	-
NC(=S)N/N=C/c1ccc2ccccc2c1	27	?	-	-	-	?
SMILES	Cycloheximide cs	Pf growth 96h	Pf growth 48h	NS1 inh	Shiga inhibitor	FBPA Giardia inh
Cc1ccnc(N2CCN(C(=O)CSc3nc4ccccc4nc3N3CCC(C)CC3)CC2)c1	-	-	?	.	-	-
COc1cc(S(=O)(=O)Nc2cccnc2)ccc1Cl	-	?	-	.	-	-
CCOC(=O)c1ccc(NC(=O)CSc2nnc(Cc3cccs3)n2C)cc1	-	8.3µM	?	-	-	-
N#Cc1c(Cl)nc(N/N=C/c2ccccc2)c(Cl)c1Cl	-	5.2µM	-	-	-	-
COc1ccccc1N(Cc1ccccc1)S(=O)(=O)c1cccc(C(=O)Nc2cc(C)ccn2)c1	43	?	?	-	58	-
CCN(CC)c1ccc(NC(=O)Nc2cccc3ccccc23)cc1	15.4	?	?	-	-	-
NC(=O)[C@@H]1CCCN1C(=O)c1ccc2nc(Cc3ccccc3F)oc2c1	-	-	-	-	-	.
